# Experimental data from PubChem BioAssay AID848 (Columbia University Molecular Screening Center, 2007).
# Among all 93,000 compounds or so, about 160 (0.17%) were called active. The sample holds actives, similar compounds and a random draw of the others, so the mix is not that of the screen.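 Rule for the calls: active = cell count reduction exceeding the screen mean by over 5 SD, scaled to untreated wells per plate (cut at about 78% in these data); inactive = the rest.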
# Assay: cytotoxicity in TNFa-stimulated HUVEC, primary screen, cytotoxicity control for VCAM1 expression modulator project, imaging, Hoechst nuclei count (AID 848);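 note: cells counted after 24 h of TNF alpha exposure following the 1 h pretreatment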
# Conditions: HUVEC TNFalpha-stimulated, at 2 µM, hits give high values
row,Structure (SMILES),cell count reduction
1,c1ccc(CSc2ncnc3c2sc2nc(N4CCOCC4)c4c(c23)CCCC4)cc1,-21.4% (inactive)
2,Cc1ccc(CNC(=O)CCNC(=O)Cn2ccc3ccccc3c2=O)cc1,-15.5% (inactive)
3,COc1cccc(NC(=O)Cc2ccc(C)cc2)c1,-6.5% (inactive)
4,COc1ccc(CCNC(=S)NC(=O)/C=C/c2ccc(C)cc2)cc1OC,-29.7% (inactive)
5,CCCNS(=O)(=O)c1ccc2c(c1)CCCN2C(C)=O,100% (active)
6,Cc1c(NC(=O)c2cc(-c3ccc(Cl)s3)nc3ccccc23)c(=O)n(-c2ccccc2)n1C,5.5% (inactive)
7,Cc1ccc(S(=O)(=O)N(CC(=O)NCCSC2CCCCC2)c2ccccc2F)cc1,-49.8% (inactive)
8,Cc1c(NC(=O)CCCOc2ccccc2)cccc1[N+](=O)[O-],15.7% (inactive)
9,CSc1cc(C)n(-c2ccccc2C)c(=S)c1C(C)=O,-11.4% (inactive)
10,O=C(Cc1ccc(S(=O)(=O)N2CCCC2)s1)NC1CCCCCC1,-12.9% (inactive)
11,O=C(/C=C/c1ccco1)Nc1ccc(Oc2ccccc2)cc1,-16.8% (inactive)
12,O=C1CCCC2=C1C(c1ccccc1)n1c(s/c(=C/c3cccc(F)c3)c1=O)=N2 (configuration not stated),-15.2% (inactive)
13,O=C(Nc1ccccc1)O/N=C1\CCCCC1c1ccc([N+](=O)[O-])cc1[N+](=O)[O-] (configuration not stated),-15.6% (inactive)
14,CNC(=S)NNC(=O)c1sccc1OCc1ccccc1,-14.5% (inactive)
15,CCn1c(SC)nc(O)c(C(c2ccc(OC)c(O)c2)c2c(O)nc(SC)n(CC)c2=O)c1=O,-7.3% (inactive)
16,COc1ccc(Oc2coc3cc(OC(=O)c4cncc(Br)c4)ccc3c2=O)cc1,7% (inactive)
17,Cc1ccc(C)c(NC(=O)C2Cc3ccccc3CN2C(=O)OCc2ccccc2)c1 (configuration not stated),-19.8% (inactive)
18,CC1(C)Cc2c(sc3nc(SCC(=O)NCc4ccccc4)n(-c4ccccc4)c(=O)c23)CS1,-2.4% (inactive)
19,Cc1cc(=O)oc2cc(OC(C)C(=O)Nc3ccc(N4CCOCC4)cc3)ccc12 (configuration not stated),-7.6% (inactive)
20,CSCc1cc(N(C)C)nc(SCc2ccc(Cl)cc2Cl)n1,-3% (inactive)
21,Clc1ccc(-n2nnnc2CN2CCCCC2)cc1Cl,-12.5% (inactive)

row,Structure (SMILES),cell count reduction
1,COc1ccc(CC(=O)Nc2sc(Cc3ccccc3)c(C)c2C(N)=O)cc1,-1.7% (inactive)
2,CC(C)(C)c1ccc(OC2=CS(=O)(=O)c3ccccc32)cc1,-12% (inactive)
3,COc1ccc(CC(=O)Nc2ccc(-c3nnc(-c4ccc(C)cc4)o3)cc2)cc1,-17.7% (inactive)
4,O=C(CSc1ccc(/C=N/NC(=O)c2cccc(F)c2)o1)Nc1ccccc1,-19.1% (inactive)
5,Cc1ccc2nc(Nc3ccccc3O)nc(-c3ccccc3)c2c1,-13.2% (inactive)
6,Cc1cc(C)c2nc(NC(=O)c3ccc4c(c3)OCO4)sc2c1,-4.3% (inactive)
7,Cc1ccc(-n2nc(N)c3c(=O)oc(N(C)C)nc32)cc1,5% (inactive)
8,COc1ccc(/C=N/Nc2nc3ccccc3c(=O)[nH]2)cc1,18.9% (inactive)
9,CC(C)(C)NS(=O)(=O)c1ccc(NC(=O)NC2CCCCC2)cc1,2.5% (inactive)
10,CN(C)Cc1ccccc1C1(O)c2ccccc2CSc2ccccc21 (configuration not stated),12.2% (inactive)
11,Cc1cccc(N(C(=O)c2ccc(CN3CCOCC3)o2)C(C(=O)NC2CCCCC2)c2ccc(F)cc2)c1 (configuration not stated),-36.1% (inactive)
12,COc1ccc(C(=O)NC(=S)Nc2ccccc2N2CCN(S(C)(=O)=O)CC2)cc1OC,-26.7% (inactive)
13,CN(C)/C=C/C(=O)c1ccccc1F,-9% (inactive)
14,C=CCn1c(-c2ccc(Cl)cc2)ccc(C#N)c1=O,4.1% (inactive)
15,CCC(c1nnnn1C(C)(C)C)N(Cc1cc2cccc(C)c2n2nnnc12)C1CCCC1 (configuration not stated),-17% (inactive)
16,Cn1c(=O)c(=O)n(C)c2cc(S(=O)(=O)NCCc3ccccc3)ccc21,81.2% (active)
17,Cc1nn(Cc2ccccc2Cl)c(C)c1NC(=O)Cn1nc([N+](=O)[O-])c(Cl)c1C,10.2% (inactive)
18,O=C1c2ccccc2C(=O)N1CC1c2ccccc2CCN1S(=O)(=O)c1ccccc1 (configuration not stated),-14.8% (inactive)
19,COc1cc(OC)cc(C(=O)NC(=S)N2CCN(c3ccc(C(F)(F)F)cc3[N+](=O)[O-])CC2)c1,-5.1% (inactive)
20,COc1ccc(C)cc1NC(=O)CCC(=O)Nc1nnc(C(F)(F)F)s1,-16% (inactive)
21,NC(=O)C1(N2CCCCC2)CCN(C(=S)Nc2ccc(Cl)cc2)CC1,5.1% (inactive)

row,Structure (SMILES),cell count reduction
1,O=C(CSc1nc2ccccc2o1)N1c2ccccc2Sc2ccc(Cl)cc21,4.3% (inactive)
2,COCCCNCC(=O)Nc1sc(C)c(C)c1C(=O)OC,-27.9% (inactive)
3,Fc1ccccc1COc1ccccc1CNCc1ccncc1,2.6% (inactive)
4,O=C(CCNS(=O)(=O)c1ccccc1C(F)(F)F)NCc1ccc2c(c1)OCO2,-8.3% (inactive)
5,O=C(CCCN1C(=O)c2ccccc2C1=O)Oc1ccc(Cl)cc1,-17.1% (inactive)
6,CC(=O)N/C(=C/c1ccc(Cl)cc1)C(=O)NCCc1c[nH]c2ccccc12,-23.5% (inactive)
7,O=C(NC1CC1)c1ccc2c(c1)NC(=O)c1ccccc1S2,-13.8% (inactive)
8,CCSc1nnc(-c2cc3c(s2)-c2ccccc2CC3)o1,-4.1% (inactive)
9,CC(=O)N1CCc2cc(S(=O)(=O)Nc3ccccc3N3CCN(C)CC3)ccc21,-25.4% (inactive)
10,CCOC(=O)/C(=C\c1ccc([N+](=O)[O-])cc1)C(=O)c1cc(C(C)=O)c(Nc2ccccc2)s1,5.8% (inactive)
11,CC(=O)N1CCCc2cc(S(=O)(=O)CCC(=O)N3CCN(c4ccccc4)CC3)ccc21,-22.4% (inactive)
12,COc1ccc(CN2CCn3ncc(C(=O)Nc4ccc(Cl)cc4Cl)c3C2=O)cc1,-5.8% (inactive)
13,C=CCn1c(SCC(=O)c2c(N)n(C)c(=O)n(C)c2=O)nc2sc(CC)cc2c1=O,-45.1% (inactive)
14,COC(=O)CNC(=O)c1ccccc1[N+](=O)[O-],-19.5% (inactive)
15,O=C(Nc1ccccc1Cl)O/N=C(/c1ccccc1)c1ccccn1,9.5% (inactive)
16,O=C(CCC(=O)OCc1cccc(C(=O)Oc2ccccc2)c1)Nc1cccc2ccccc12,-13% (inactive)
17,Cc1cc(C)nc(SC(C)C(=O)N/N=C/c2cccs2)n1 (configuration not stated),-19.7% (inactive)
18,C=CCNc1cnn(-c2ccc(C)cc2)c(=O)c1Cl,-7.9% (inactive)
19,CSc1nc2ccccc2cc1/C=C(\C#N)c1ccc(Cl)cc1Cl,-9% (inactive)
20,Clc1ccc(-c2cc(COc3ccccc3)no2)cc1Cl,2% (inactive)
